WRN helicase inh: blocks human WRN helicase | Q14191 | WRN helicase unwinding, fluorescent forked duplex, kinetic | Potency, µM (highest dose often 114 µM), inactives show at the top dose activity change, negative = inhibition, usual class: inhibitors | actives 0.46% (n = 360,000) | AID 651768; further: on the % scale 0 is the no-effect control and ±100 the full control effect; nearly all actives have a fitted effect of over 55% in size
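Enzyme (20 nM final) and test compound sit together 15 min at room temperature before substrate addition. Substrate is a single-forked duplex oligonucleotide (100 nM) labelled with fluorophore and quencher, with 2 mM ATP; helicase unwinding raises red fluorescence, read kinetically.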
POLI inh: inhibitors of human DNA polymerase iota; Q9UNA4; Pol iota fluorescent replication assay, 10 min; Potency, µM (titrated, usually from 115 µM), for the others: at the top dose activity, negative = inhibition, actives largely listed as inhibitors; actives 1% (n = 390,000)
Target sequence (Q9UNA4 whole entry, looked up): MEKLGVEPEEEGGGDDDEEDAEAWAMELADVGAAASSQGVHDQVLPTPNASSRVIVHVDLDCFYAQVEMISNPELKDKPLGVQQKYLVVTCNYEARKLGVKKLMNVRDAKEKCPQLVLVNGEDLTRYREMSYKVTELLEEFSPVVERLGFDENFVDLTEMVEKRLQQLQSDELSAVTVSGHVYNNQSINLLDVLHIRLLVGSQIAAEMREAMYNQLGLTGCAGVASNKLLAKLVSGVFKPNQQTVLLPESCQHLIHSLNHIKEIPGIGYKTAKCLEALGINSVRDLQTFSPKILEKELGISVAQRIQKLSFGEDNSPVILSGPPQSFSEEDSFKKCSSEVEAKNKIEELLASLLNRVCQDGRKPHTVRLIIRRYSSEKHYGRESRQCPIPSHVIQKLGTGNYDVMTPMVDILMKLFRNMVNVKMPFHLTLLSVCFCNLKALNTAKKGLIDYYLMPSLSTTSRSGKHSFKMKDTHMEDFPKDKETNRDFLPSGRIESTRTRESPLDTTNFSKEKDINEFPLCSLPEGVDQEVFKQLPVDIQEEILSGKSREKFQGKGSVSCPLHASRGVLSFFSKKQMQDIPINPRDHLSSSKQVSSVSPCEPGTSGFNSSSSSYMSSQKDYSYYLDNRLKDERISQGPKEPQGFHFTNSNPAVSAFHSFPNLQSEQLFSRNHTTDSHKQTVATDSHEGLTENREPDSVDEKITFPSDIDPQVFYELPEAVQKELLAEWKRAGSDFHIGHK
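Fluorescent replication assay read twice, at 0 min and 10 min after adding 50 nM (final) substrate. Enzyme (10 nM) and compounds were first incubated 15 min at room temperature; enzyme-free buffer wells were negative controls.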
Pol eta inh: DNA polymerase eta (human) inhibition | actives 1.2% (n = 390,000) | AID 588591 | Q9Y253 | recombinant Pol eta, fluorescent DNA replication assay | Potency, µM (highest dose often 114 µM), inactives show at the top dose activity change, negative = inhibition, most hits filed as inhibitors; further: on the % scale 0 is the no-effect control and ±100 the full control effect
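Pol eta (10 nM) was preincubated with compounds for 15 min at room temperature, after which fluorescent replication substrate (50 nM final) was added to start the reaction. Fluorescence was read kinetically at 0 and 10 min.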
FEN1 inhibitor: human FEN1 inhibition; P39748; AID 588795; actives 0.35% (n = 390,000); Recombinant FEN1 flap cleavage, fluorescence, 15 min; Potency, µM (titrated, usually from 114 µM), for the others: at the highest dose activity change, negative = inhibition, usual class: inhibitors; further: on the % scale 0 is the no-effect control and ±100 the full control effect; nearly all actives have a fitted effect of over 65% in size
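In this screen, 50 nM flap DNA substrate was added to 10 nM FEN1 pretreated with compound for 15 min at room temperature; cleavage was followed with reads at 0 and 15 min, and Hill fitting gave concentration–response parameters.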
Pol kappa inh: inhibitors of human DNA polymerase kappa. actives 0.53% (n = 400,000). Potency, µM (top dose mostly 107 µM), for inactives: top-dose activity, negative = inhibition, hits mostly inhibitors. Q9UBT6. AID 588579. purified Pol kappa, fluorescent DNA synthesis assay, 10 min; further: on the % scale 0 is the no-effect control and ±100 the full control effect
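50 nM final substrate added after 15 min RT preincubation of 10 nM Pol kappa with compound; fluorescence read at 0 and 10 min.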
Pol beta inh: inhibitors of human DNA polymerase beta; Pol beta primer extension/strand displacement, fluorescence kinetic; Potency, µM (highest dose often 114 µM), inactives show at the highest dose activity change, negative = inhibition, usual class: inhibitors; actives 1.3% (n = 340,000); AID 485314; further: on the % scale 0 is the no-effect control and ±100 the full control effect
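Preincubation: enzyme (10 nM) with compound, 15 min, RT. Reaction: substrate added to 50 nM final. Reads: 0 and 10 min. Analysis: normalized, Hill fit.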
* marks the source's active call; other numbers are inactive results; ? = inconclusive; . = not tested or not shown; [ ] = dose if it differs, or a comment. A selection: hits, their analogues and other compounds. The true share with any hit is near 2.4%. The call rests on the fitted dose curve; in most records, active means well fitted curve in the direction sought with a large enough effect; inconclusive means small, poorly fitted or top-dose-only effect, or another doubt; inactive means no such curve, though single readings can be large; an effect the other way counts as inactive or inconclusive. Potency means the concentration at half of the fitted maximal effect.

SMILES	WRN helicase inh	POLI inh	Pol eta inh	FEN1 inhibitor	Pol kappa inh	Pol beta inh
Cc1occc1C(=O)NCc1ccc(C(=O)O)o1	-15.7%[57.1 µM]	-5.2%	56.2µM*	-4.9%	-2.0%	1.2%
Cc1cc(C(=O)CSc2nnc(-c3ccco3)o2)c(C)n1Cc1ccco1	?	?	?	1.3%	-19.7%	44.7µM*
O=C(OC1CCOC1=O)c1ccc(Cl)c(S(=O)(=O)N2CCOCC2)c1 (stereo unspecified)	-9.8%	70.8µM*	39.8µM*	15.2%	?	.
O=C(N/N=C/c1cc(Br)c(Br)o1)c1cccnc1	?	?	11.2µM*	1.3%	?	31.6µM*
CCOc1ccccc1/C=N/NC(=O)c1cccc(S(=O)(=O)N(CC)CC)c1	-10.0%	30.8%	-5.6%	2.5%	0.3%	-24.1%
O=C(COC(=O)c1ccc(S(=O)(=O)NCc2ccco2)cc1)NCCC1=CCCCC1	-7.1%	?	?	-5.5%	?	44.7µM*
O=C(O[C@@H]1Cc2c(O)cc(O)cc2OC1c1ccc(O)c(O)c1)c1cc(O)c(O)c(O)c1 (stereo partly specified)	.	.	.	.	0.178µM*	.
COc1cccc(-n2nnnc2S(C)(=O)=O)c1	50.1µM*	14.2%	-4.4%	-11.9%	-15.6%	7.7%
Cn1c(N)c(C(=O)COC(=O)C2Cc3ccccc3CN2S(C)(=O)=O)c(=O)n(C)c1=O (stereo unspecified)	?	.	12.6µM*	.	.	.
N#CCC(=O)c1sccc1-n1cccc1	?	?	1.5%	-24.4%	79.4µM*	-17.1%
CCN1C(=O)[C@H]2[C@H]3[C@H](O)[C@H](O)CC(=O)[C@@H]3CC[C@H]2C1=O	.	0.7%	.	0.6%	-5.1%	.
CCNC(=S)N=Nc1c(O)[nH]c2ccc([N+](=O)[O-])cc12	?	106.5%	-2.5%	-6.8%	?	?
CC(C)CS(=O)(=O)C1=NSC2=NC(=O)/C(=C\c3ccc(OC(=O)c4ccco4)cc3)C(=N)N21	-16.2%[11.6 µM]	-5.6%	56.2µM*	-15.0%	-7.0%	-3.4%
COc1ccc2cc3cc(C(=O)NCCc4ccccc4)sc3nc2c1Cl	.	5.9%	-4.2%	25.3%	-5.8%[60.1 µM]	-12.2%
COc1ccc(CCNC(=O)c2nnn(CC(=O)Nc3ccccc3C)c2N)cc1OC	-7.8%	?	?	-20.7%	-11.1%	20µM*
COc1ccccc1-c1cc2nc(C)c(CCC(=O)NCCc3cccc(C)c3)c(C)n2n1	.	9.4%	-17.3%	-7.0%	-18.3%	?
Cc1cc(C)c(S(=O)(=O)N(CC(=O)NCc2cccnc2)C2CCCCC2)c(C)c1	4.1%	89.1µM*	-5.9%	1.1%	-8.8%	-26.6%
CC[C@H](NC(C)C)[C@H](O)c1ccc(O)c(O)c1	.	.	.	.	-7.2%[12 µM]	.
COc1cccc(NC(=O)COC(=O)c2ccc(S(=O)(=O)NCc3ccco3)cc2)c1	-15.4%[57.1 µM]	?	8.91µM*	14.2%	?	?
CCCCCC(CC(=O)O)C(=O)O (stereo unspecified)	.	.	.	.	-1.4%[60.1 µM]	.
CC(=C\c1ccccc1)/C=C1/SC(=S)N(CCCC(=O)O)C1=O	50.1µM*	25.1µM*	25.1µM*	?	-25.7%	-14.9%
C[N+]1(C)C2CCC1CC(OC(=O)C(O)c1ccccc1)C2 (stereo unspecified)	.	.	.	.	-9.7%[60.1 µM]	.
O=C(CCn1cnc2ccccc2c1=O)NCc1ccccc1	.	-4.6%	?	13.7%	-6.4%[60.1 µM]	20µM*
O=[N+]([O-])c1cccc2c[nH]nc12	.	.	.	.	12.6µM*	.
CC1CN(c2ccccc2)c2nc3c(c(=O)[nH]c(=O)n3C)n2C1 (stereo unspecified)	13.9%	1.3%	-8.3%	-6.5%	-8.0%	31.2%
SMILES	WRN helicase inh	POLI inh	Pol eta inh	FEN1 inhibitor	Pol kappa inh	Pol beta inh
CN1/C(=C/C(=O)COC(=O)CN2C(=O)C3CC=CCC3C2=O)C(C)(C)c2ccccc21 (stereo unspecified)	-0.4%	-20.0%	-10.8%	-23.6%	-15.0%	.
COCCNC(=O)/C(C#N)=C/c1cccc(/C=C(\C#N)C(=O)NCCOC)c1	-3.3%	115.9%	-10.4%	0.7%	-7.4%	-1.1%
COc1ccc(-c2coc3cc(O)ccc3c2=O)cc1O	2.3%	?	-10.7%	-16.8%	?	25.1µM*
Cc1cccc(C)c1NC(=O)Cn1cc(C(=O)c2ccco2)c2ccccc21	.	79.4µM*	?	-14.3%	-21.7%	50.1µM*
O=C(OCc1nnc(-c2ccccc2)o1)c1ccc(S(=O)(=O)NCc2ccco2)cc1	-22.8%	?	22.4µM*	-12.0%	?	3.55µM*
Cc1nc2ccccc2c(C)c1CC(=O)N(C)CC(=O)Nc1cccc(F)c1	-12.5%	?	-11.3%	-9.3%	-13.1%	.
COc1ccc(-c2cc(C(F)(F)F)c(C#N)c(SCC(=O)Nc3cccc(C)c3)n2)cc1	.	28.4%	-17.3%	3.6%	0.0%	1.2%
CCOc1cc2c3c(c1)C(C)=CC(C)(C)N3C(=O)C2=O	2.1%	27.7%	-9.5%	-17.8%	7.3%	0.1%
CCOc1cc(/C=C2\SC(=S)N(Nc3ccccc3)C2=O)ccc1O	17.8µM*	?	?	?	?	12.6µM*
O=C(N/N=C/c1ccco1)c1cccc(S(=O)(=O)Nc2ccccc2Cl)c1	?	44.7µM*	20µM*	5.5%	?	22.4µM*
Clc1ccc(-c2cc3ncc4c(n3n2)-c2ccccc2OC4)cc1	.	-10.5%	-1.0%	-8.7%	-2.0%	43.2%
CC1CC(=O)N(CC(=O)Nc2ccc(F)cc2F)c2ccccc2S1 (stereo unspecified)	.	29.9%	-16.0%	2.4%	1.9%	13.1%
O=C(O)c1ccc(Nc2nc(-c3ccc([N+](=O)[O-])cc3)nc3ccccc23)cc1	-8.7%[11.6 µM]	?	?	?	-12.1%	56.2µM*
CN(/C=C/C(=C\C=[N+](C)c1ccccc1)OCCCS(=O)(=O)[O-])c1ccccc1	-31.0%	?	-4.1%	-17.9%	?	50.1µM*
COC(=O)c1ccc2c(c1)C(C)(C)C(/C=C/c1ccccc1O)=[N+]2C	56.2µM*	28.2µM*	18.5%	50.1µM*	35.5µM*	?
CC/C=C/[C@@H](c1ccccc1)[C@H](C)C(O)CC(=O)SC(C)(C)C (stereo partly specified)	.	-14.5%	.	-17.0%	-18.0%	.
COc1ccccc1NC(=O)CC(c1cc(OC)c(OC)c(OC)c1)N1Cc2ccccc2C1=O (stereo unspecified)	.	33.3%	-16.3%	-2.2%	2.7%	83.6%

Assay outcomes: PubChem, National Center for Advancing Translational Sciences (NCATS)
